Source: PubChem (National Center for Advancing Translational Sciences (NCATS))
TRHR agonist-1: qHTS for Small Molecule Agonists and Allosteric Enhancers of Human TRH Receptor: Primary Screen for Agonists. Thyrotropin-releasing hormone receptor (Homo sapiens), P34981. TRHR cells, calcium flux fluo-8, FDSS agonist mode. activation, % at 2 µM. 360,000 compounds, 0.18% hits. AID 493084, 2011
Target sequence (P34981 whole entry, looked up): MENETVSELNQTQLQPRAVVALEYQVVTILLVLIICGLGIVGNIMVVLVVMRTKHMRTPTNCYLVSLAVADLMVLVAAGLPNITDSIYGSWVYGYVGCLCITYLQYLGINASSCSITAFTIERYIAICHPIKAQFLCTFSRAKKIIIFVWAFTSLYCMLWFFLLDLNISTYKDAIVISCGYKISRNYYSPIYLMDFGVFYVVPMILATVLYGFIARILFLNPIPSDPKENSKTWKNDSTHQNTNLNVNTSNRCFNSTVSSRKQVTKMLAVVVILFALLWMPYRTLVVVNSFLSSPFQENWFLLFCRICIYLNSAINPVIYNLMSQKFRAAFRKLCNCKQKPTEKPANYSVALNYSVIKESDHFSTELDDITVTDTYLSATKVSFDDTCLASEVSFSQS
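TRHR-expressing cells, plated overnight in medium with 10% serum, were loaded with fluo-8 calcium dye at room temperature. After a 10 s baseline, library compound was pin-added and calcium release was recorded kinetically (ex 480/em 530) as agonist response.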
TRHR enhancer-1: qHTS for Small Molecule Agonists and Allosteric Enhancers of Human TRH Receptor: Primary Screen for Enhancers; 360,000 compounds, 0.66% hits; Thyrotropin-releasing hormone receptor (Homo sapiens), P34981; TRHR cells, fluo-8 calcium fluorescence, EC20 TRH enhancement; enhancement, % at 2 µM; in the data active = enhancement above about 30%
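TRHR-expressing cells loaded with fluo-8 calcium dye were read kinetically (ex 480/em 530) during compound addition, then stimulated with an EC20 of TRH (10 nM final). Enhancement of the Gq-mediated intracellular calcium response was scored.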
D1 antag: Antagonist of Human D 1 Dopamine Receptor: qHTS; D(1A) dopamine receptor (Homo sapiens), P21728; HEK293 TREx D1 cells, calcium flux, dopamine EC80; stronger effect = lower value; activity change, negative = inhibition, % at 10 µM; 360,000 compounds, 3.2% hits; in the data active = activity change below about -30%
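Allosteric or orthosteric antagonism assessed as attenuation of the calcium response to EC80 dopamine, added 180 s after compound, in induced HEK293 Trex D1 cells loaded with no-wash calcium dye.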
D1 agonist: Allosteric Agonists of the Human D1 Dopamine Receptor: qHTS; 360,000 compounds, 1% hits; HEK293 T-REx D1 cells, calcium flux, agonist mode; activation, % at 2 µM; D(1A) dopamine receptor (Homo sapiens), P21728
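Agonism was scored from calcium flux recorded over 180 s (1 read/s) after pintool compound addition, following a 10-cycle baseline. Cells were inducible force-coupled HEK293 TREx D1, plated overnight at 30 C and loaded with no-wash calcium dye.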
D1 PAM: Potentiators of Human D1 Dopamine Receptor: qHTS. D(1A) dopamine receptor (Homo sapiens), P21728. HEK293 TREx D1 cells, calcium flux, dopamine EC20 potentiation. potentiation, % at 10 µM. 360,000 compounds, 0.036% hits. AID 504651, 2011; in the data active = potentiation above about 30%
TRHR enhancer-2: qHTS for Small Molecule Agonists and Allosteric Enhancers of Human TRH Receptor: Confirmation Screen for Enhancers. 970 tested, under 10 active. AID 493076, 2011. shares compounds with TRHR enhancer-1. TRH receptor cell assay, enhancer confirmation qHTS. activity change, negative = inhibition, % at 46.1 µM; active = well fitted curve in the direction sought with a large enough effect; inconclusive = small, poorly fitted or top-dose-only effect, or another doubt; inactive = no such curve, though single readings can be large; an effect the other way counts as inactive or inconclusive;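 also: compound effect scored on response to added TRH at EC20 of 10 nM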
TRHR agonist-2: qHTS for Small Molecule Agonists and Allosteric Enhancers of Human TRH Receptor: Confirmation Screen for Agonists; shares compounds with TRHR enhancer-1; TRHR-expressing cells, agonist activation read-out; Potency, µM (titrated, usually from 46.1 µM), usual class: activators; 970 compounds, 8% hits; AID 493078, 2011; active = well fitted curve in the direction sought with a large enough effect; inconclusive = small, poorly fitted or top-dose-only effect, or another doubt; inactive = no such curve, though single readings can be large; an effect the other way counts as inactive or inconclusive; also: nearly all actives have a fitted effect of over 75% in size
A number is an active result; - = inactive; ? = inconclusive; . = not tested or not shown. Only some compounds are listed: those with a hit (about 4.7% of all), similar ones and a draw of the others. Rule as the data show it, unless noted: active = activation above about 30%; inactive = the rest.

SMILES | TRHR agonist-1 | TRHR enhancer-1 | D1 antag | D1 agonist | D1 PAM | TRHR enhancer-2 | TRHR agonist-2
Cc1c(Cl)cccc1NC(=O)C(=O)NCC(c1cccnc1)N1CCN(c2ccccc2)CC1 (configuration not stated) | - | - | - | - | - | . | .
CC(C)Oc1ccc(-c2nc3c(C#N)c[nH]n3c2NC2CCCCC2)cc1 | - | - | - | - | - | . | .
CCN(C(=O)CSc1ncc2c(n1)-c1cc(Cl)ccc1N(Cc1ccccc1)S2(=O)=O)c1cccc(C)c1 | - | - | - | - | - | . | .
CN(C)C(=O)c1ccc(NS(=O)(=O)c2ccc3c(c2)OCCO3)cc1 | - | 65.6 | - | - | - | - | -
Cn1c(CN2CCCC2)nc2cc(NC(=O)c3ccco3)ccc21 | - | 55 | - | - | - | - | -
Cc1cc(C)c(OCC(=O)Nc2ccc(S(=O)(=O)N3CCOCC3)cc2)c(C)c1 | - | 41 | - | - | - | - | -
CC(=O)c1cccc(NC(=O)Cn2c(SCC(=O)Nc3ccc(F)cc3)nc3ccccc32)c1 | - | - | - | - | - | . | .
N#Cc1c(-c2ccccc2)cc(-c2ccc3c(c2)OCO3)[nH]c1=O | - | 53 | - | - | - | - | -
Cc1ccc(S(=O)(=O)N2CCN(C(=O)COC(=O)CCOc3cc(C)ccc3C)CC2)cc1 | - | - | - | - | - | . | .
O=C(Cc1ccccc1)N1CCN(c2ccccc2F)CC1 | - | 47.6 | - | - | - | - | -
COc1cc(CNC(C)C23CC4CC(CC(C4)C2)C3)ccc1OCC(=O)NC(C)(C)C (configuration not stated) | 43.3 | - | - | 37.2 | - | - | ?
Clc1cccc(Cl)c1CSc1nnc(-c2ccncc2)s1 | - | - | - | 144.4 | - | - | ?
O=C(CSc1nccc(-c2cccs2)n1)Nc1cccc(Cl)c1 | - | - | - | - | - | . | .
